Source: PubChem
SENP6 inh: inhibitors of human SENP6 protease; Q9GZR1; Recombinant SENP6 catalytic domain, aminoluciferin luminescence; AID 2599; 1.8% of 330,000 active; inhibition, % at 10 µM;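 active = inhibition above about 50% at the single tested dose, limit read from the data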;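 also: plate controls were DMSO wells with enzyme for no effect and DMSO wells lacking enzyme for full effect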
Target sequence (Q9GZR1 628-1112 limits assumed): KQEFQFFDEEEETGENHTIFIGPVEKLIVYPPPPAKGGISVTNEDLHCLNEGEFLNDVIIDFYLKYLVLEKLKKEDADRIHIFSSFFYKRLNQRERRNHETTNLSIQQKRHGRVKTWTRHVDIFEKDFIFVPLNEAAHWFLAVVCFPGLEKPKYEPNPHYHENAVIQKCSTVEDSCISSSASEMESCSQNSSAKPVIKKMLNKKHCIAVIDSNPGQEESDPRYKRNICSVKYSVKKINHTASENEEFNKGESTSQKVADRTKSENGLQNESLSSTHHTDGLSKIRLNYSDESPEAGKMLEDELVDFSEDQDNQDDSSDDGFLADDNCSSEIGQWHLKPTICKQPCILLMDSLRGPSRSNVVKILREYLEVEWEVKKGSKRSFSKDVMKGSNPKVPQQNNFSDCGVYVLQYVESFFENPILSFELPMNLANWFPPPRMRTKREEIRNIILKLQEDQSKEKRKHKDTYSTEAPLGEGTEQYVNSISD
SENP8 block-1: inhibitors of human SENP8 protease | Q96LD8 | recombinant SENP8, Nedd8 substrate fluorescence | inhibition, % at 20 µM | 0.64% of 360,000 active; in the data active = inhibition mostly above about 40%, no sharp cut-off; inactive = mostly below about 27%
Target sequence (Q96LD8 whole entry, looked up): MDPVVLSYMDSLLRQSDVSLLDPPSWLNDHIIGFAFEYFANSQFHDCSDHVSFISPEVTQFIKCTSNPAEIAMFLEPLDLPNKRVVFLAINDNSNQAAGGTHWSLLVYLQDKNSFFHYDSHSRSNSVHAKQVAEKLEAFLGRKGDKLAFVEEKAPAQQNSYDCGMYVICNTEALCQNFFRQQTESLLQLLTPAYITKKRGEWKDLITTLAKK
SENP7 block: inhibitors of human SENP7 protease | 1.5% of 330,000 active | Q9BQF6 | inhibition, % at 5 µM | recombinant SENP7, Z-RLRGG-aminoluciferin luminescence, 40 min;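 active = inhibition above about 50% at the single test dose, limit read from the data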;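 also: plate controls were DMSO with enzyme for no effect and no enzyme buffer wells for full effect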
SENP8 block-2: inhibitors of human SENP8 protease | purified SENP8, Z-RLRGG-aminoluciferin cleavage, luminescence | inhibition, % at 10 µM | 1.2% of 330,000 active; in the data active = inhibition above about 50%
Platelet DG rel: modulates dense granule release in human platelets; human platelet-rich plasma, SFLLRN dense granule ATP release, luminescence; inhibition, %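 (compounds screened at 7.5 µM in platelet-rich plasma)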; 0.22% of 300,000 active; AID 1663;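 active = mean replicate score, as percent of positive control, at or above 50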
SENP8 conf: confirmation of human SENP8 protease inhibitors; shares compounds with SENP7 block; Recombinant SENP8, Z-RLRGG-aminoluciferin luminescence, 60 min; inhibition, % at 12.5 µM; 40% of 6,200 active;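 active = mean inhibition across replicates above about 50%, limit read from the data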
SENP6 confirm: confirmation of human SENP6 protease inhibitors. shares compounds with SENP7 block. recombinant SENP6, Z-RLRGG-aminoluciferin luminescence. inhibition, % at 12.5 µM. 58% of 6,200 active
SENP7 conf: confirmation of human SENP7 protease inhibitors; shares compounds with SENP7 block; recombinant SENP7, Z-RLRGG-aminoluciferin luminescence, 40 min; inhibition, % at 12.5 µM; 69% of 6,200 active
Casp3 select: caspase-3 inhibition (SENP selectivity assay) | shares compounds with SENP7 block | purified caspase-3, Z-DEVD-aminoluciferin luminescence, 60 min | inhibition, % at 12.5 µM | 60% of 6,200 active | AID 488918;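 active = mean inhibition above about 50%, limit read from the data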;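 also: plate controls were enzyme with DMSO for no effect and wells without caspase-3 for full effect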
Luc interf: luminescence interference (SENP counter-screen); 39% of 6,200 active; AID 488919; inhibition, % at 12.5 µM; Pre-incubated SENP8/Z-RLRGG-aminoluciferin, luciferase luminescence interference; shares compounds with SENP7 block;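 active = mean inhibition above about 50% when retested at one dose, limit read from the data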;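 also: plate controls were DMSO wells with completed reaction for no effect and substrate without enzyme for full effect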
* marks the source's active call; other numbers are inactive results; i = inactive; · = no result shown. Compounds with a hit are over-represented: about 2.4% of the library has one in this group of screens.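 The calls were made as follows, unless noted: active = mean inhibition above about 50% in the one-dose retest (limit read from the data); inactive = the rest.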

SMILES	SENP6 inh	SENP8 block-1	SENP7 block	SENP8 block-2	Platelet DG rel	SENP8 conf	SENP6 confirm	SENP7 conf	Casp3 select	Luc interf
Cc1ccc(OCc2nc(-c3ccccn3)no2)cc1	40.3	2.8	60.2*	22.7	4.7	43.2	44.6	80.5*	70.9*	44.1
Cc1ccc(NC(=O)C(=O)c2c[nH]c3ccccc23)cc1	66.0*	16.1	69.6*	46.6	-6.1	51.7*	49.4	87.1*	44.9	10.9
COc1ccc(/C=C2\CCC(C3CCCC3)C2=O)cc1 (centres undefined)	54.4*	12.8	90.0*	77.4*	0.1	45.2	49.1	49.5	69.2*	10.9
O=C1NC[C@@H](Cc2cccc3ccccc23)N(CCc2cccc(F)c2)C1=O	·	3.5	·	·	·	·	·	·	·	·
Cc1ccc2[nH]c3c(c2c1)CN(C(=O)CN1CCCc2ccccc21)CC3	94.6*	-14.2	33.7	36.3	0.2	-8.7	-5.6	-7.3	2.2	1.2
O=S(=O)(c1ccc(Oc2ccc(F)c(Cl)c2)nc1)N1CCOCC1	-0.2	4.1	3.3	4.5	23.7	·	·	·	·	·
CN(CCO)c1ccc(-c2n[nH]c(=O)c3ccccc23)cc1[N+](=O)[O-]	11.2	14.9	-5.4	0.7	11.9	·	·	·	·	·
Cc1cc(N/N=C/c2ccccc2O)c2ccccc2n1	-24.5	-23.4	7.9	-5.7	-13.5	·	·	·	·	·
COc1ccccc1N1CCN(/N=C/c2ccc([N+](=O)[O-])cc2)CC1	67.7*	33.7	63.6*	54.2*	0.7	16.3	12.9	90.9*	48.1	5.8
O=C(NCc1cccc(C(F)(F)F)c1)c1csc(COCCO)n1	·	15.8	·	·	·	·	·	·	·	·
O=C(CCCc1ccccc1)Nc1nccs1	-32.7	7.6	-3.4	-4.6	2.0	·	·	·	·	·
COc1ccc(C(=O)Nc2nc3cc(OC)c(OC)cc3c(=O)[nH]2)cc1	-5.4	-32.6	4.9	3.3	·	·	·	·	·	·
O=C(CCCCn1cnc2c(=S)nc[nH]c21)Nc1ccc(C(=O)O)c(O)c1	·	-11.8	·	·	·	·	·	·	·	·
Cc1ccsc1C(=O)OCC(=O)Nc1nnc(-c2ccccc2)o1	-6.8	-14.8	-10.5	-5.2	-28.8	·	·	·	·	·
COc1ccc(C(=O)N2CCCN(C)CC2)cc1S(=O)(=O)N(C)Cc1ccccc1	-5.4	13.3	5.7	7.3	·	·	·	·	·	·
COc1ccc(OC)c(Nc2cc3ccccc3c(=O)[nH]2)c1	94.5*	i	96.7*	88.1*	-1.2	31.0	73.8*	41.1	10.8	-7.8
O=C(OCc1csc(-c2ccccc2)n1)c1ccccc1O	91.8*	12.4	91.1*	88.4*	-6.2	85.5*	92.1*	98.6*	81.8*	39.5
CN1CCc2nc(SCC(=O)Nc3cccc(F)c3)c(C#N)c(-c3cccs3)c2C1	77.0*	34.2	59.5*	57.1*	9.6	1.4	0.2	-4.0	-2.1	-7.7
CCOc1ccc(N2CC(C(=O)NCc3ccc(F)cc3)CC2=O)cc1 (centres undefined)	-14.7	8.9	8.8	1.5	-0.4	·	·	·	·	·
C=CCc1cccc(/C=N/NC(=O)CNc2ccccc2OC)c1O	-6.4	1.8	4.7	1.1	12.8	·	·	·	·	·
O=C(Nc1ccc2c(c1)CCCN2C(=O)c1ccccc1)c1ccccc1	83.9*	8.2	83.0*	77.9*	46.7	11.5	84.7*	97.2*	85.4*	67.3*
NC(N)=Nc1nc2cc([N+](=O)[O-])ccc2o1	11.5	8.1	-0.9	-12.6	6.4	·	·	·	·	·
Cn1c(-c2ccc(Br)o2)nc2ccccc21	96.9*	4.2	98.7*	95.3*	14.4	0.3	97.7*	102.6*	98.5*	95.0*
Cc1ccc(C(=O)OCC(=O)Nc2ccc3c(c2)OCO3)o1	3.6	14.7	-5.3	-6.7	-0.5	·	·	·	·	·
CC(=O)N1CCOc2ccc(S(=O)(=O)NC[C@H]3O[C@@H](n4ccc(=O)[nH]c4=O)[C@H](O)[C@@H]3O)cc21	·	6.9	·	·	·	·	·	·	·	·
SMILES	SENP6 inh	SENP8 block-1	SENP7 block	SENP8 block-2	Platelet DG rel	SENP8 conf	SENP6 confirm	SENP7 conf	Casp3 select	Luc interf
COc1ccc(/C=C/C=C2\N=C(SC)SC2=O)cc1	86.2*	24.6	90.7*	84.2*	9.0	-2.6	8.2	2.2	3.4	17.4
COC(=O)CCc1c(C)c(C(=O)c2cc(F)c(F)c(F)c2F)c2ccccn12	77.4*	-29.7	3.9	28.5	-1.6	8.3	6.6	-8.7	-3.2	-2.6
COc1ccc(NC(=O)N2CCCc3ccccc32)cc1OC	6.0	4.1	2.2	1.6	-0.1	·	·	·	·	·
COc1cccc(Nc2nc(-c3sc(NC(=O)CC(C)C)nc3C)cs2)c1	-13.2	-77.3	6.7	2.7	4.0	·	·	·	·	·
COc1ccc(OC(=O)c2ccc3nsnc3c2)cc1	42.4	37.5	58.6*	19.9	-3.6	1.0	0.2	47.7	16.2	-1.4
Cc1cn2nc(N)c3ccccc3c2n1	-3.4	i	-4.0	-1.9	·	·	·	·	·	·
CN(Cc1cn(C)nc1-c1cccc(Cl)c1)Cc1nccn1C	-6.3	14.9	5.8	4.2	-1.7	·	·	·	·	·
Cc1cccc(N=Nc2cnc(N)s2)c1	55.5*	11.9	46.5	18.1	4.5	51.7*	43.6	69.6*	24.4	21.5
COc1ccc2c(c1OC)C(=O)N1c3ccccc3COC21 (centres undefined)	17.4	24.1	7.7	-1.6	14.8	·	·	·	·	·
CCc1ccc(/C=N/NC(=O)c2ccccn2)cc1	82.9*	-2.6	82.7*	78.9*	43.6	87.3*	86.7*	98.0*	93.8*	86.5*
Cc1cccn2cc(-c3ccc(F)cc3)nc12	92.9*	-112.9	91.1*	78.3*	-0.9	11.9	87.2*	98.8*	90.3*	82.2*
COc1nc(Nc2ccc(OC)c(Cl)c2)nc(OC)n1	-16.4	19.5	-0.8	-10.2	-4.5	·	·	·	·	·
N#C/C(=C/c1ccc(N2CCOCC2)c([N+](=O)[O-])c1)C(N)=O	-1.7	14.0	90.4*	-7.3	29.0	21.4	7.5	5.4	4.3	2.3
O=C(c1cc2cc(Br)ccc2[nH]1)N1CCc2ccccc21	-28.4	-34.0	-1.7	-6.0	2.5	·	·	·	·	·
CCOc1ccccc1CN1CCN(C2CCSCC2)CC1CCO (centres undefined)	-4.0	7.5	-6.5	-15.0	7.4	·	·	·	·	·
